Data on seven sequences can be found in paper PMC11006913.

Among the targets are HOXB9 (Homo sapiens, UniProt P17482 171-250, T197M); HOXC10 (Homo sapiens, UniProt Q9NYD6 254-340, K271E); VAX1 (Homo sapiens, UniProt Q5SQQ9 86-172); HOXC9 (Homo sapiens, UniProt P31274 178-260, K195R).
Assay in all cases: PBM; 200 nM protein, PBS
Details in all cases: dsDNA, one strand shown

The target of assay [1] is HOXA4 (Homo sapiens, UniProt Q00056 201-287, W262R).
Assay [2] concerns the target HOXA7 (Homo sapiens, UniProt P31268 116-202).
In assay [3] the target is HOXB6 (Homo sapiens, UniProt P17509 132-218, K202E).
Chain of HOXB6 (Homo sapiens, UniProt P17509 132-218, K202E) (P17509 132-218 K202E): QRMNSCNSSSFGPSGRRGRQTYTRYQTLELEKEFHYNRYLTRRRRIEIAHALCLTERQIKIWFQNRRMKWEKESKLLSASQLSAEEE
The target in assay [4] is HOXA4 (Homo sapiens, UniProt Q00056 201-287).
Chain of HOXA4 (Homo sapiens, UniProt Q00056 201-287) (Q00056 201-287): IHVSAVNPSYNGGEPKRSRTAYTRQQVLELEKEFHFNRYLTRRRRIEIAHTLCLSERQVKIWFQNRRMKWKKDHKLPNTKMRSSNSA
For assay [5], the target named is HOXA7 (Homo sapiens, UniProt P31268 116-202, W177C).
Chain of HOXA7 (Homo sapiens, UniProt P31268 116-202, W177C) (P31268 116-202 W177C): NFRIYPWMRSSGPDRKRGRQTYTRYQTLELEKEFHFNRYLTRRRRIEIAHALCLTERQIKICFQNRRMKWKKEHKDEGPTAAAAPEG
Assay [6] addresses HOXB6 (Homo sapiens, UniProt P17509 132-218).
The target of another assay is T1, VENTX (Homo sapiens, UniProt O95231 78-163).
T1 sequence: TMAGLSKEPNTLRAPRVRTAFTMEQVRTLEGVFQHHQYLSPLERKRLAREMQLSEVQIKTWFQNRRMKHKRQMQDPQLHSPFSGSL

The next assay concerns the target T2, PAX4 (Homo sapiens, UniProt O43316 9-242, R227W).
T2 sequence: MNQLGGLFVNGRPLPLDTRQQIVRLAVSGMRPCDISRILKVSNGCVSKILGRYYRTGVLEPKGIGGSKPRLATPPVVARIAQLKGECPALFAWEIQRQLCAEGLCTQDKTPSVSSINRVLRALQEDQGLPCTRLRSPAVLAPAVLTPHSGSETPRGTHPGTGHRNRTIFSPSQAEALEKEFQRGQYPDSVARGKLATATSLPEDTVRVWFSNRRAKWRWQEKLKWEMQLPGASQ

Assay [7] concerns the target HOXA2 (Homo sapiens, UniProt O43364 129-215, Y150S).
Assay [8] concerns the target HOXA2 (Homo sapiens, UniProt O43364 129-215).

Chain of HOXC10 (Q9NYD6 254-340 K271E): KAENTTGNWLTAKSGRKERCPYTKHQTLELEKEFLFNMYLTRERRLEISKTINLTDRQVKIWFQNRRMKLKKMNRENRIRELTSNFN
Chain of HOXA7 (Homo sapiens, UniProt P31268 116-202) (P31268 116-202): as the sequence (P31268 116-202 W177C) above, with C62W counted along it
Chain of HOXB9 (P17482 171-250 T197M): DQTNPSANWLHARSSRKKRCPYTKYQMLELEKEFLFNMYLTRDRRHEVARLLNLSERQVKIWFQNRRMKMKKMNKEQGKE
Chain of HOXA4 (Homo sapiens, UniProt Q00056 201-287, W262R) (Q00056 201-287 W262R): as the sequence (Q00056 201-287) above, with W62R counted along it
Chain of HOXA2 (Homo sapiens, UniProt O43364 129-215, Y150S) (O43364 129-215 Y150S): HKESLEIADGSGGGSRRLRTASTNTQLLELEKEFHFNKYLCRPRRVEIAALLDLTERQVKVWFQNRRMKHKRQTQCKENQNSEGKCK
Chain of VAX1 (Q5SQQ9 86-172): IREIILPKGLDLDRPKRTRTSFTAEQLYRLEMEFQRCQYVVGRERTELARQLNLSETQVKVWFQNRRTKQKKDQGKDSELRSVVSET
Chain of HOXA2 (Homo sapiens, UniProt O43364 129-215) (O43364 129-215): as the sequence (O43364 129-215 Y150S) above, with S22Y counted along it
Chain of HOXB6 (Homo sapiens, UniProt P17509 132-218) (P17509 132-218): as the sequence (P17509 132-218 K202E) above, with E71K counted along it
Chain of HOXC9 (P31274 178-260 K195R): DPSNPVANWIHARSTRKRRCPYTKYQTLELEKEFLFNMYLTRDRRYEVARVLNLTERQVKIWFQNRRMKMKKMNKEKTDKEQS

Turning to ATAATTGA, the binding signal is 9.97 upbm affinity estimate (log intensity, higher = more binding, comparable within an allelic series) with HOXB9; 10.6 upbm affinity estimate (log intensity, higher = more binding, comparable within an allelic series) with HOXA4 [1]; 11.2 upbm affinity estimate (log intensity, higher = more binding, comparable within an allelic series) with HOXA7 [2]; 10 upbm affinity estimate (log intensity, higher = more binding, comparable within an allelic series) with HOXB6 [3]; 13.7 upbm affinity estimate (log intensity, higher = more binding, comparable within an allelic series) with HOXA4 [4]; 8.94 upbm affinity estimate (log intensity, higher = more binding, comparable within an allelic series) with HOXA7 [5]. Also, in the assay with HOXB6 [6], the binding signal was 11.7 upbm affinity estimate (log intensity, higher = more binding, comparable within an allelic series).

For the sequence CCTAATTA, the binding signal is 10.7 upbm affinity estimate (log intensity, higher = more binding, comparable within an allelic series) with HOXA4 [1]; 13 upbm affinity estimate (log intensity, higher = more binding, comparable within an allelic series) with VENTX; 11.8 upbm affinity estimate (log intensity, higher = more binding, comparable within an allelic series) with HOXA7 [2]; 10 upbm affinity estimate (log intensity, higher = more binding, comparable within an allelic series) with HOXB6 [3]; 14.2 upbm affinity estimate (log intensity, higher = more binding, comparable within an allelic series) in the assay with HOXA4 [4]; 11.8 upbm affinity estimate (log intensity, higher = more binding, comparable within an allelic series) with HOXC10. The binding signal is 13.8 upbm affinity estimate (log intensity, higher = more binding, comparable within an allelic series) in the assay with VAX1; 11.2 upbm affinity estimate (log intensity, higher = more binding, comparable within an allelic series) with PAX4; 10.8 upbm affinity estimate (log intensity, higher = more binding, comparable within an allelic series) with HOXA2 [7]; 8.85 upbm affinity estimate (log intensity, higher = more binding, comparable within an allelic series) in the assay with HOXA7 [5]; 13.2 upbm affinity estimate (log intensity, higher = more binding, comparable within an allelic series) with HOXA2 [8]; 12.1 upbm affinity estimate (log intensity, higher = more binding, comparable within an allelic series) in the assay with HOXB6 [6].

ACTAATTA: the binding signal in the assay with HOXB9 was 10.1 upbm affinity estimate (log intensity, higher = more binding, comparable within an allelic series); with HOXA4 [1] it was 10.9 upbm affinity estimate (log intensity, higher = more binding, comparable within an allelic series); with HOXC9, 12.5 upbm affinity estimate (log intensity, higher = more binding, comparable within an allelic series); in the assay with VENTX it was 13.3 upbm affinity estimate (log intensity, higher = more binding, comparable within an allelic series); in the assay with HOXA7 [2], 12.1 upbm affinity estimate (log intensity, higher = more binding, comparable within an allelic series); with HOXB6 [3], 10.2 upbm affinity estimate (log intensity, higher = more binding, comparable within an allelic series). The binding signal with HOXA4 [4] was 14.2 upbm affinity estimate (log intensity, higher = more binding, comparable within an allelic series); with HOXC10 it was 11.9 upbm affinity estimate (log intensity, higher = more binding, comparable within an allelic series); with VAX1, 14 upbm affinity estimate (log intensity, higher = more binding, comparable within an allelic series); in the assay with PAX4 it was 11.4 upbm affinity estimate (log intensity, higher = more binding, comparable within an allelic series); with HOXA2 [7], 11 upbm affinity estimate (log intensity, higher = more binding, comparable within an allelic series); with HOXA7 [5], 8.93 upbm affinity estimate (log intensity, higher = more binding, comparable within an allelic series). The binding signal was 13.3 upbm affinity estimate (log intensity, higher = more binding, comparable within an allelic series) with HOXA2 [8] and 12.4 upbm affinity estimate (log intensity, higher = more binding, comparable within an allelic series) in the assay with HOXB6 [6].

Consider ACTAATTG, for which the binding signal with HOXA4 [1] was 10.5 upbm affinity estimate (log intensity, higher = more binding, comparable within an allelic series); with VENTX, 12.9 upbm affinity estimate (log intensity, higher = more binding, comparable within an allelic series); with HOXA4 [4], 13.7 upbm affinity estimate (log intensity, higher = more binding, comparable within an allelic series); with VAX1 it was 13.3 upbm affinity estimate (log intensity, higher = more binding, comparable within an allelic series); with PAX4, 10.8 upbm affinity estimate (log intensity, higher = more binding, comparable within an allelic series); in the assay with HOXA2 [7] it was 10.8 upbm affinity estimate (log intensity, higher = more binding, comparable within an allelic series). Further, in the assay with HOXA2 [8], the binding signal is 12.4 upbm affinity estimate (log intensity, higher = more binding, comparable within an allelic series).

Regarding CAATTATG, the binding signal in the assay with HOXB6 [3] is 9.97 upbm affinity estimate (log intensity, higher = more binding, comparable within an allelic series); with HOXB6 [6] it was 11.7 upbm affinity estimate (log intensity, higher = more binding, comparable within an allelic series).

With ATAATTAG, the binding signal in the assay with HOXB9 was 10.2 upbm affinity estimate (log intensity, higher = more binding, comparable within an allelic series); in the assay with HOXA4 [1] it was 10.9 upbm affinity estimate (log intensity, higher = more binding, comparable within an allelic series); with VENTX, 12.9 upbm affinity estimate (log intensity, higher = more binding, comparable within an allelic series); with HOXA7 [2], 11.8 upbm affinity estimate (log intensity, higher = more binding, comparable within an allelic series); with HOXB6 [3], 10.1 upbm affinity estimate (log intensity, higher = more binding, comparable within an allelic series); in the assay with HOXA4 [4], 14.2 upbm affinity estimate (log intensity, higher = more binding, comparable within an allelic series). Moreover, the binding signal with HOXC10 was 11.8 upbm affinity estimate (log intensity, higher = more binding, comparable within an allelic series); in the assay with VAX1 it was 13.8 upbm affinity estimate (log intensity, higher = more binding, comparable within an allelic series); in the assay with PAX4, 11.3 upbm affinity estimate (log intensity, higher = more binding, comparable within an allelic series); with HOXA2 [7] it was 11 upbm affinity estimate (log intensity, higher = more binding, comparable within an allelic series); with HOXA7 [5] it was 9.08 upbm affinity estimate (log intensity, higher = more binding, comparable within an allelic series); in the assay with HOXA2 [8], 13.1 upbm affinity estimate (log intensity, higher = more binding, comparable within an allelic series). Besides, the binding signal with HOXB6 [6] was 12.2 upbm affinity estimate (log intensity, higher = more binding, comparable within an allelic series).

Turning to CTCAATTA, the binding signal with HOXA4 [1] was 10.4 upbm affinity estimate (log intensity, higher = more binding, comparable within an allelic series); in the assay with HOXA4 [4], 13.6 upbm affinity estimate (log intensity, higher = more binding, comparable within an allelic series); in the assay with VAX1, 12.9 upbm affinity estimate (log intensity, higher = more binding, comparable within an allelic series); with HOXA2 [7], 10.8 upbm affinity estimate (log intensity, higher = more binding, comparable within an allelic series); in the assay with HOXA2 [8], 12.1 upbm affinity estimate (log intensity, higher = more binding, comparable within an allelic series).
